Assay outcomes as filed in PubChem.
Hits are enriched below; roughly 4.1% of the tested compounds scored in any of these assays.
DAX1 inh-1 – NR0B1 (DAX1) inhibition | P51843 | 0.99% of 340,000 active | HEK293 Gal4-DAX1 luciferase reporter, luminescence | inhibition, % at 6.75 µM | AID 504766;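 active = inhibition above the mean over all tested compounds plus 3 SD, cut at about 4.2% in these data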;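 note: inhibition shows as a rise in luminescence from relieved DAX1 repression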
Target sequence (P51843 207-470 limits assumed): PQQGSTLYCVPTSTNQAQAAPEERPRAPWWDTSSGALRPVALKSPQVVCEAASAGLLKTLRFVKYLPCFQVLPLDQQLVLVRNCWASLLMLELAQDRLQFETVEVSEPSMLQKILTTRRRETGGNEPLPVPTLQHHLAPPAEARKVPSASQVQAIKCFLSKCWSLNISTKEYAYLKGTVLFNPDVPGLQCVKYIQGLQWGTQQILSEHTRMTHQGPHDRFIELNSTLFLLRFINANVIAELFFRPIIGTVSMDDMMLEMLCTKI
hcDAF-12 act – activates DAF-12 receptor from parasite H. contortus | HEK293 hcDAF-12 lit1-tk-luc reporter, luminescence; 0% DMSO, 100% Δ7-dafachronic acid | activation, % at 6.8 µM | 1.4% of 370,000 active | AID 652067;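 active = activation above the mean of all tested compounds plus 3 SD, cut at about 5.5% in these data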
hgDAF12 agonist – agonists of H. glycines DAF-12 nuclear receptor; HEK293 GAL4-hgDAF12 UAS-luciferase reporter, agonist luminescence; normalized to butyrate control; activation, % at 6.8 µM; 1.8% of 370,000 active; AID 687014;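 active = activation above a cutoff set at the mean of all screened compounds plus 3 SD, cut at about 10% in these data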
DAX1 inh-2 – inhibitors of DAX1 repression of SF-1 activated StAR promoter; HEK293T StAR-luciferase reporter, SF-1/DAX-1 repression relief; inhibition, % at 6.8 µM; 1.1% of 370,000 active;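 active = inhibition above the mean over all tested compounds plus 3 SD, cut at about 3.6% in these data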;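 note: higher inhibition means more luminescence from relief of DAX-1 repression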
ssDAF12 agonist – S. stercoralis DAF-12 activation, primary screen | HEK293 ssDAF-12/GRIP1 lit1-tk-luc reporter, luminescence; % of 3 µM dafachronic acid response | activation, % at 6.8 µM | 1% of 370,000 active | AID 652126;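 active = activation above the mean over all tested compounds plus 3 SD, cut at about 0.9% in these data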
Numbers stand for hits; - = inactive; . = not tested or not shown.

SMILES | DAX1 inh-1 | hcDAF-12 act | hgDAF12 agonist | DAX1 inh-2 | ssDAF12 agonist
O[C@H]1C[C@H](c2ccccc2)N(CC2CCCCC2)C[C@@H]1n1cc(C2CC2)nn1 | - | - | - | 3.7 | -
O=C(N/N=C/c1ccccn1)c1ccccc1 | - | - | - | - | -
CCN(CC)S(=O)(=O)c1ccc(NC(=O)COC(=O)c2ccc(-n3nc(C)cc3C)cc2)cc1 | - | - | - | - | -
CCCCNC(=O)O[C@H]1CC[C@@]23CCCN2C(=O)CCC[C@H]3[C@H]1C | . | - | - | . | -
O=C(Nn1c(SCc2cccc([N+](=O)[O-])c2)nc2ccccc2c1=O)c1ccccc1 | - | - | 13 | - | -
CC1=CC(=O)Nc2ccccc2S1 | - | 5.7 | 11 | - | 1.1
Cc1cccnc1NC(N)=S | - | - | - | - | -
CCC1CCCCN1C(=O)c1ccc(OC2CCN(Cc3ccccn3)CC2)cc1 (stereo unspecified) | - | - | 11.2 | - | -
CC(=O)Nc1ccc(NC(=O)CSc2cn(CC(=O)N3CCOCC3)c3ccccc23)cc1 | - | - | - | - | -
CCOC(=O)N1CCC(N2CC34C=CC(O3)C(C(=O)Nc3ccc(C)cc3)C4C2=O)CC1 (stereo unspecified) | 4.5 | - | - | - | -
CSc1ccccc1OCc1cc(C(=O)N(C)Cc2nonc2C)no1 | - | - | - | 4.0 | -
COc1ccc(OC)c(C(=O)COC(=O)c2cccnc2Cl)c1 | - | - | - | - | -
CCc1ccc(C(=O)NNC(=O)CCc2nc3ccccc3c(=O)[nH]2)cc1 | - | - | - | 3.6 | -
COc1ccc(-c2cc(C(=O)NN=Cc3ccccc3F)[nH]n2)cc1 | . | - | - | - | -
CCN(C(=O)CCc1cn(CC)c2ccccc12)c1ccc(Oc2cccnc2)cc1 | . | - | 11 | 3.6 | -
Cn1nc(C(=O)OCC(=O)Nc2cc(Cl)ccc2C#N)c2ccccc2c1=O | - | - | - | - | -
O=C(N/N=C/c1sc(=O)[nH]c1-[n+]1ccccc1)c1ccccc1[O-] | - | - | - | - | -
CCS(=O)(=O)c1ccc2oc(Nc3ccccc3Cl)nc2c1 | - | - | 13.0 | - | -
O=C(O)c1oc2ccc(Br)cc2c1-n1cccc1 | 7.0 | - | - | - | -
CCC(=O)N1CCc2cc(Br)c(S(=O)(=O)NC3CCN(Cc4ccccc4)CC3)cc21 | . | - | - | - | -
CN(C)c1ccc(C(=O)N/N=C/c2ccccn2)cc1 | - | - | 12 | 3.6 | -
COc1cc(-c2coc3c(C(=O)NC4CCCCC4)cccc23)ccc1O | . | - | - | - | -
O=C(CCc1ccccc1)Nc1ccccc1F | - | - | 11.7 | 3.7 | -
COc1ccc(S(=O)(=O)N2CCCCCC2)cc1 | - | - | - | - | -
Cn1c(CN2CCN(C(=O)c3ccccc3)CC2)nc2cc([N+](=O)[O-])ccc21 | - | - | - | - | 0.9
SMILES | DAX1 inh-1 | hcDAF-12 act | hgDAF12 agonist | DAX1 inh-2 | ssDAF12 agonist
c1ccc(-c2nnc3oc(-c4cccs4)nn23)cc1 | - | - | - | - | -
Cc1ccc(-n2nc(C)c3c(C)cc(=O)[nH]c32)cc1 | - | - | - | - | 3.5
Cc1ccc(SCCC(=O)N2CCC(C)CC2)cc1 | 5.7 | - | - | - | -
CC(C)=CCCC1(C)C=Cc2c(c(C)cc3c2[nH]c2cc(O)ccc23)O1 (stereo unspecified) | 4.9 | - | - | - | -
CC(C)(C)c1ccc(-c2cn(C[C@H](Cc3ccccc3)n3c(=O)c4ccccc4n3Cc3ccno3)nn2)cc1 | . | - | - | - | -
CN1CC(=O)N(CC(=O)N2N=C(c3ccc(Cl)cc3)CC2c2ccco2)C1=O (stereo unspecified) | - | - | - | - | -
CCCCn1c(O)c2n(c1=O)Cc1ccccc1N=C2c1ccc(OC)cc1 | . | 5.6 | - | - | -
N#C/C(=C\Nc1ccccc1O)c1nc2ccccc2o1 | - | 6.3 | - | - | -
CCOCCCNC(=O)CCC(=O)NNc1nc2ccccc2c2nc(C)nn12 | - | - | - | - | -
Cc1nonc1C(=O)N/N=C/c1ccc(O)c(O)c1 | - | - | - | - | -
Cc1ccc(C2=NN(C(=O)CCCC(=O)O)C(c3ccco3)C2)cc1 (stereo unspecified) | - | - | - | - | 1.1
CCCc1nc2c(C)cc(Br)cn2c1Cc1cccc(Cl)c1 | . | - | - | - | -
CNc1ccccc1-c1nc2ccccc2n(C)c1=O | - | - | - | - | -
Cc1ccc(OCc2nc(-c3ccccc3)no2)cc1 | 4.8 | - | - | - | -
CCc1cccc2c(C(=O)CN3C(=O)NC(C)(c4cccc5ccccc45)C3=O)c[nH]c12 (stereo unspecified) | - | - | - | - | -
C=CCNC(=O)c1ccc(CSc2nc3ccccc3s2)cc1 | - | 5.7 | - | - | -
COC(=O)[C@H]1C[C@@]2(n3ccc4ccccc43)c3ccccc3N(S(=O)(=O)c3ccccc3)[C@H]2N1 | . | - | - | - | -
O=C1CCC[C@H]2C[C@H](NCc3ccc(Cl)c(C(F)(F)F)c3)CC[C@]23CCCN13 | . | - | - | . | -
O=C(NC(=O)c1ccccc1)Nc1ccccc1 | - | 6.2 | 12 | - | 1.3
COc1ccccc1C(=O)NNC(=O)c1cccc(Br)c1 | - | - | - | - | -
Cc1ccc(-c2nc3c(C)cc(Br)cn3c2Cc2ccsc2)cc1 | . | - | 11 | - | -
COc1ccc(C2c3[nH]c4ccccc4c3CCN2C(=O)c2cn3ccccc3n2)c(F)c1 (stereo unspecified) | - | - | - | - | 1.5
CCOc1ccc(-c2noc(COC)n2)cc1OC | - | - | - | - | 4.0
C(=N/Nc1nccs1)/c1cccnc1 | - | - | - | - | -
CCOc1ccc(NC(=O)c2cc3ccccc3cc2O)cc1 | - | - | - | - | 1.2
N#CC1C(C#N)N2CCCN2C1c1ccc(Cl)cc1 (stereo unspecified) | - | 5.8 | - | - | -
Cn1c(/C=C/c2ccccc2[N+](=O)[O-])nc2ccccc2c1=O | 4.5 | - | - | - | -
Cc1ccc(CNC(=O)C(OC(=O)c2cccs2)C(C)C)cc1 (stereo unspecified) | 4.6 | - | - | - | -
